This note sets out measurements from ChEMBL document CHEMBL4513216, “Probing the Open Global Health Chemical Diversity Library for Multistage-Active Starting Points for Next-Generation Antimalarials” (ACS Infect Dis, 2020).

Hit rate of the full screen: of about 68,000 compounds, about 2,700 (4%) showed an effect of 50% or more. The sample as a whole holds a higher share of strong results than the screen did.

In the experiment the test system is Plasmodium berghei. Put plainly: Screen against P. berghei liver stage (PbLuc), transformed with Luciferase, at 2uM. The conditions noted are these: tested at 2 uM. It is filed as functional, HepG2.
With `Cc1cnn(CC2CCCCN2C(=O)c2csc(C)n2)c1` (stereo not given), the INHIBITION amounted to 53.58%.
The same measure for `COCCCNC(=O)CN(C)C1CCCN(c2cccnn2)C1` (stereo not given): 64.16%.
The result for `Cc1nc(CN2C[C@@H]3CN(C(=O)c4cccn4C)C[C@@H]3C2=O)cs1` reads -32.67%; that for `COc1ccc(OCc2cc(C(=O)N3C[C@@H](C)O[C@@H](C)C3)n[nH]2)c(Cl)c1`, 21.29%; that for `CCc1n[nH]c(C(=O)NCCn2ccc(C)n2)c1C`, 16.87%.
The same measure for `Cn1nc(C2CCCC2)c(-c2ccc3c(c2)OCO3)c1N`: 53.33%; for `Cc1oc(-c2nc(C#N)c(N(C)C)o2)cc1S(=O)(=O)N1CCCC1`: -20.66%.
In the case of `COC(=O)CC(NC(=O)c1ccc(OC)cc1OC)c1cccs1` (stereo not given), the INHIBITION is 27.47%.
The same measure for `Cc1occc1C(=O)N1CCC2(CCC(C(=O)NCC3CC3)O2)CC1` (stereo not given): 51.19%; for `CN(C)C(=O)NC1COC2(CCN(Cc3ccccc3)CC2)C1` (stereo not given): 0.14%; for `COCCN(CCOC)c1ncccc1I`: 38.1%.
The same measure for `Fc1ccc(-c2c[nH]c([C@@H]3COCCN3)n2)cc1`: 32.59%; for `CC(=O)c1cccc(OCCCC(=O)N(C)Cc2cnc(C)s2)c1`: -37.03%; for `O=C(Nc1ccc(N2CCOCC2)nc1)N1CCc2sccc2C1`: 57.59%.
For the molecule `COCC1N(C(=O)c2ccco2)C2CCC1(O)CC2` (stereo not given), the INHIBITION is 3.88%.
Turning to `CCCNC(=O)CN1CCOC(CC)C1` (stereo not given), the INHIBITION stood at 60.52%.
The result for `CN(Cc1cscn1)C1CCN(C(=O)OC(C)(C)C)CC1` reads -33.82%; that for `CC(C)Cc1cc(C(=O)NC(C)C)[nH]n1`, 31.66%.
In the case of `Cc1ccc(N2CC[C@@H]3O[C@@H](COCc4cccnc4)CC[C@@H]32)nn1`, the INHIBITION was determined as -64.19%.
As to `Cc1cc(F)ccc1NC(=O)NCC(C)N1CCOCC1` (stereo not given), the INHIBITION was determined as 48.59%.
The result for `CN(C)Cc1ccc(C2CCCCN2C(=O)c2cccnn2)cc1` (stereo not given) reads -9.15%; that for `Cc1cc2nc(CO[C@H]3CN(C4CCC4)C[C@H]3F)[nH]c2cc1C`, 46.17%.
The same measure for `Cc1occc1C(=O)N1CCC2(CCCN(Cc3nccs3)C2)C1` (stereo not given): 50.61%.
The result for `COc1ccc(C2CC(=O)Nc3c2nc2n3CCCC2)cc1O` (stereo not given) reads 24.29%; that for `COc1ccc(C[C@H]2CNCC[C@@H]2OC)cc1`, 18.65%; that for `Cc1ccsc1C(=O)NC(C)c1ccc2c(c1)CCC(=O)N2` (stereo not given), 0.48%.
For the molecule `Cc1nn(-c2ccccc2)c(C)c1CNC(=O)NC1CC1`, the INHIBITION was 28.73%.
The result for `Cc1cc(C(=O)N2CCN(C(=O)CCC3CCCCC3)CC2)n(C)n1` reads 74.44%; that for `NC(=O)N1CCCN(CCCSCc2ccccc2)CC1`, -16.28%.
The same measure for `Cc1cc(CNC(=O)CC2CN(C(=O)OC(C)(C)C)C2)ccc1F`: 21.97%; for `COCCN1CCOCC12CCN(C(=O)c1cccnc1)CC2`: 0.91%.
`CO[C@H]1CN(C(=O)c2cc3ccccc3[nH]2)CC[C@H]1N`: the INHIBITION is reported as 13.24%.
For the molecule `Cn1cccc1CN1CCC2(CC1)CN(c1ccccc1)C(=O)CO2`, the INHIBITION is given as 40.64%.
On to `O=S(=O)(C1CC1)N1CCC2(CN(c3ncccn3)C2)C1`, for which the INHIBITION is recorded as -12.25%.
As for `NC(=O)C1CCN(C(=O)c2cccn2Cc2cccs2)CC1`, the INHIBITION was 3.97%.
`Cn1ncc2c1CCCC2NCc1cccc(F)c1` (stereo not given): the INHIBITION came out at -33.95%.
The result for `O=C(NC1CC1)[C@@H]1CCO[C@@H]2CCN(CCc3ccccc3)C[C@@H]21` reads 8.88%; that for `Cc1ccc(CNC(C)c2cc(F)ccc2N2CCN(C)CC2)o1` (stereo not given), 60.84%.
The result for `CC(=O)N(C)Cc1ccccc1NCc1c(C)noc1C` reads 47.68%; that for `Cc1ccc(CNC(=O)NC(C)Cn2cccn2)cn1` (stereo not given), 49.01%.
Turning to `CCOc1cccc(NC(=O)Cc2cccc(O)c2)n1`, the INHIBITION was found to be 0.51%.
For `COc1ccc(C(=O)NCCN2CCC(c3cccs3)CC2)cc1OC`, the INHIBITION is listed as 66.04%.
As for `CCCNC(=O)NC(=O)CN1C=Nc2ccccc2S1(=O)=O`, the INHIBITION came to -35.65%.
`O=C(Nc1c(N2CCCC2)cccc1N1CCCC1)c1cnccn1`: the INHIBITION was 19.33%.
Take `c1cnn(C2CN(Cc3nc(-c4ccsc4)no3)C2)c1`: the INHIBITION is recorded as -5.2%.
With `CN1CCN(CC2(O)CCN(C(=O)CCc3ccccc3F)C2)CC1` (stereo not given), the INHIBITION was -20.27%.
The result for `CC(C)C(CCO)NC(=O)Nc1ccc(-c2csnn2)cc1` (stereo not given) reads 12.78%; that for `Cc1nc(CN2CCCN(CC(=O)N(C)CCC#N)CC2)no1`, -14.14%; that for `CN(CCCOc1ccccc1)Cc1nc2c(cnn2C)c(=O)[nH]1`, -31.57%.
The same measure for `COc1ccnc(N2CCC3(CC2)[C@H](O)C[C@@H]3OCCN(C)C)n1`: -2.96%.
For the molecule `Cc1cccc(COc2ccc(C(C)N)cc2)c1` (stereo not given), the INHIBITION is given as 54.49%.
The same measure for `O=C(CCN1CCOCC1)Nc1cccc(CNCc2ccsc2)c1`: 3.54%; for `Cc1cc(C)c2nc(CN3CCC(CN)CC3)cc(O)c2c1`: 51.19%; for `CCn1cnnc1CNC(=O)c1cc(Cl)ccc1F`: 54.99%.
The result for `COc1ccc(C)cc1CN1CCC(c2cc3ncccc3cn2)CC1` reads -17.29%.
